High-throughput results from PubChem BioAssay.
RORg inh: blocks mouse ROR gamma transcriptional activity; P51450; Drosophila S2 Gal4-RORgamma UAS-luciferase reporter, 20 h; Potency, µM (top dose mostly 53.6 µM), without a hit: at the top dose activity change, negative = inhibition, hits mostly inhibitors; hit rate 5.4% among 310,000; AID 2551; also: potency is read from the fitted curve at half-maximal effect; % is scaled to controls: 0 for no effect and ±100 for the full control effect; nearly all actives have a fitted effect of over 60% in size
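Compounds are pin-transferred onto Drosophila Schneider cells expressing a copper-inducible Gal4–ROR gamma transactivation domain fusion. After 1 hr, copper sulfate is added to 700 uM final; luciferase is read 20 hr later.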
p53 reactivator: restores transcriptional activity of mutant p53; H1299 p53-A138V BP100-luciferase reporter, luminescence, 24 h; Potency, µM (doses to about 92.2 µM), without a hit: top-dose activity change, positive = activation, hits mostly activators; hit rate 0.063% among 320,000; also: potency is read from the fitted curve at half-maximal effect; % of control where 0% means no effect; nearly all actives have a fitted effect of over 45% in size
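p53-null H1299 cells stably carrying temperature-sensitive p53-A138V and a BP100-luciferase reporter were pinned with compounds (4-point, 1:5 series) and held 24 hrs at 37 deg C. Luminescence was read 10 min after detection reagent.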
ELG1 DNA repair: blocks ELG1-dependent DNA repair in HEK293T cells. Potency, µM (top dose mostly 46.1 µM), for inactives: at the highest dose activity change, negative = inhibition, actives largely listed as inhibitors. hit rate 2.3% among 330,000. HEK293T ELG1-luciferase reporter, luminescence, 16 h; DNA damage induced by 5-fluorouridine; also: potency is read from the fitted curve at half-maximal effect; % is scaled to controls: 0 for no effect and ±100 for the full control effect; nearly all actives have a fitted effect of over 55% in size
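Overnight (16 hr) co-exposure of 2,000 cells/well to 5-fluorouridine and compound at 37 °C preceded detection. Luciferase was quantified via ONE-Glo luminescence; loss of signal denotes inhibition.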
BRCA1 expr up: activators of BRCA1 expression; MCF7-BRCA1-FFLuc reporter, luminescence, 48 h; response scale: scaled: vehicle 0%, 10 µM genistein 100%; Potency, µM (series often up to 46.1 µM), inactives show top-dose activation, most hits filed as activators; hit rate 1.1% among 380,000; AID 624202; also: potency is read from the fitted curve at half-maximal effect; nearly all actives have a fitted effect of over 80% in size
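Using MCF7 cells harboring a BRCA1 firefly luciferase reporter, plated 2 h before compound pinning, the screen measured luminescence after 48 h incubation. Responses were normalized to DMSO and 10 microM genistein, then fitted for concentration-effect.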
VP16 counter: counter-screen for ROR gamma inhibitors: Gal4-VP16 reporter; Drosophila S2 Gal4-VP16 UAS-luciferase, luminescence, 20 h; Potency, µM (series often up to 53.6 µM), inactives show at the top dose activity, negative = inhibition, hits mostly inhibitors; hit rate 3.5% among 310,000;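 also: Gal4-VP16 expression switched on by copper sulfate through the metallothionein promoter; potency is read from the fitted curve at half-maximal effect; % is scaled to controls: 0 for no effect and ±100 for the full control effect; nearly all actives have a fitted effect of over 50% in size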
Giardia killer: Giardia lamblia killing; hit rate 0.15% among 340,000; Giardia lamblia trophozoite viability; activity change, % at 7.66 µM, hits read low; in the data active = activity change below about -80%; inconclusive = between about -30% and that limit;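 also: parasites exposed to compound for two days anaerobically before the ATP read; % is scaled to controls: 0 for no effect and ±100 for the full control effect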
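Luminescence from cellular ATP indicates surviving trophozoites (100 cells/well) following 48 hrs anaerobic compound treatment at 37 deg C; signal develops 15-30 min at room temperature.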
ELG1 FLuc counter: luciferase inhibition in cell-free luciferin readout for ELG1 hits; cell-free firefly luciferase luminescence counter-screen, ViewLux; AID 624247; hit rate 3% among 350; shares compounds with ELG1 DNA repair; Potency, µM (highest dose often 46.1 µM), inactives show at the highest dose activity change, negative = inhibition, actives largely listed as inhibitors; also: potency is read from the fitted curve at half-maximal effect; % is scaled to controls: 0 for no effect and ±100 for the full control effect
ELG1-Luc inh: inhibits ELG1-dependent DNA repair in HEK293T cells, confirmed. shares compounds with ELG1 DNA repair. HEK293T ELG1-luciferase levels, luminescence; cells co-treated with 5-fluorouridine. Potency, µM (top dose mostly 46.1 µM), without a hit: top-dose activity change, negative = inhibition, actives largely listed as inhibitors. hit rate 68% among 670; also: potency is read from the fitted curve at half-maximal effect; % is scaled to controls: 0 for no effect and ±100 for the full control effect; nearly all actives have a fitted effect of over 55% in size
ELG1 MMS Luc: MMS-stimulated human ELG1 repair inhibition, confirmed; shares compounds with ELG1 DNA repair; HEK293T luciferase-tagged ELG1 level, MMS stimulated; Potency, µM (series often up to 46.1 µM), inactives show at the highest dose activity change, negative = inhibition, actives largely listed as inhibitors; hit rate 53% among 670; also: potency is read from the fitted curve at half-maximal effect; % is scaled to controls: 0 for no effect and ±100 for the full control effect; nearly all actives have a fitted effect of over 60% in size
ELG1 5FU viab: confirmation of ELG1 repair inhibitors: viability with 5FU | cell viability with 5-FU, ELG1-dependent repair | 670 tested, under 10 active | Potency, µM (series often up to 46.1 µM), inactives show top-dose activity change, negative = viability loss, usual class: cytotoxic | shares compounds with ELG1 DNA repair | AID 624250;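 also: ELG1-luc HEK293T cells cotreated with 5-fluorouridine at 10 µM final; potency is read from the fitted curve at half-maximal effect; viability measured 16 h after compound addition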
ELG1 MMS cell: confirmation of ELG1 repair inhibitors: viability with MMS; shares compounds with ELG1 DNA repair; Cell viability with MMS, ELG1-dependent DNA repair; Potency, µM (top dose mostly 46.1 µM), for the others: top-dose activity change, negative = viability loss, hits mostly cytotoxic; hit rate 33% among 670; AID 624251;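 also: ELG1-luc HEK293T cells co-treated with 10 µM MMS; potency is read from the fitted curve at half-maximal effect; viability read 16 h after compound addition; % is scaled to controls: 0 for no effect and ±100 for the full control effect; nearly all actives have a fitted effect of over 60% in size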
Cell viab unstim: affects unstimulated cell viability, ELG1 hit counter-screen; shares compounds with ELG1 DNA repair; cell viability counter-screen, unstimulated, luminescence; hit rate 8% among 900; Potency, µM (series often up to 45.9 µM), inactives show top-dose activity change, negative = loss of viability, most hits filed as cytotoxic; AID 624252;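 also: potency is read from the fitted curve at half-maximal effect; compound exposure lasted 16 hours before reading; % is scaled to controls: 0 for no effect and ±100 for the full control effect; nearly all actives have a fitted effect of over 55% in size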
FLuc enzyme: inhibits purified firefly luciferase, counter-screen for ELG1 hits; shares compounds with ELG1 DNA repair; purified firefly luciferase, luminescence counter-screen; Potency, µM (doses to about 57.5 µM), for inactives: top-dose activity, negative = inhibition, usual class: inhibitors; hit rate 10% among 350; AID 624253; also: potency is read from the fitted curve at half-maximal effect; % is scaled to controls: 0 for no effect and ±100 for the full control effect
* marks the source's active call; other numbers are inactive results; ? = inconclusive; nt = not tested or not shown; [ ] = remark or other dose. In the library only some 7.6% were active in any assay of this set; here they are far more common. Unless noted, calls follow the shape of the dose curve; as a rule, active = well fitted curve in the direction sought with a large enough effect; inconclusive = small, poorly fitted or top-dose-only effect, or another doubt; inactive = no such curve, though single readings can be large; an effect the other way counts as inactive or inconclusive.

SMILES	RORg inh	p53 reactivator	ELG1 DNA repair	BRCA1 expr up	VP16 counter	Giardia killer	ELG1 FLuc counter	ELG1-Luc inh	ELG1 MMS Luc	ELG1 5FU viab	ELG1 MMS cell	Cell viab unstim	FLuc enzyme
Cc1ccc(SCC(=O)Nc2oc(C)c3c(C)n[nH]c(=O)c23)cc1C	nt	-3%	6%	-5%	nt	-5	nt	nt	nt	nt	nt	nt	nt
COc1ccc(C2=Nn3c(nnc3-c3ccncc3)SC2)cc1OC	-27%	-16%	?	-32%	12%	3	32%	7.9µM*	-17%	?	6%	-6%	-2%
COc1ccc(C(=O)Nc2cnn(Cc3c(F)cccc3Cl)c2)cc1OC	0%	0%	?	30%	-9%	6	nt	1%	34%	?	10%	5%	nt
CCC(C)N(CC(=O)Nc1cccc(C)c1C)C(=O)CCl (stereo not drawn)	-42%	-10%	4.6µM*	-90%	-18%	5	nt	14µM*	1.6µM*	?	7.1µM*	28µM*	nt
Cc1cccc(-n2c(-c3ccncc3)n[nH]c2=S)c1	?	-3%	9%	-3%	-21%	-2	nt	nt	nt	nt	nt	nt	nt
CC(NCc1ccc(S(N)(=O)=O)cc1)C(=O)Nc1cc([N+](=O)[O-])ccc1Cl (stereo not drawn)	?	5%	-1%	4%	8%	2	nt	nt	nt	nt	nt	nt	nt
CCCCNC(=O)CCc1c(C)nc2nc(-c3cc(OC)cc(OC)c3)nn2c1C	-19%	0%	2.3µM*	-2%	-8%	-2	nt	?	1%	?	?	8%	nt
Cc1nn(CC(=O)N(C)C2CCC(C)CC2)c(C)c1S(=O)(=O)N(C)C (stereo not drawn)	nt	0%	24%	-12%	nt	-2	nt	nt	nt	nt	nt	nt	nt
COC(=O)[C@@]1(Cc2ccccc2)[C@H]2c3cc(C(=O)N4CCCC4)n(CCc4ccccn4)c3C[C@H]2CN1C(=O)c1ccccc1	23%	nt	nt	nt	4%	nt	nt	nt	nt	nt	nt	nt	nt
Nc1cccc(-n2nncc2-c2ccc(Cl)cc2)c1	-1%	-1%	-18%	nt	-13%	nt	nt	nt	nt	nt	nt	nt	nt
COc1cc(C(=O)N/N=c2/sc3ccccc3n2C)cc(OC)c1OC	-29%	9%	12%	-24%	-15%	-15	nt	nt	nt	nt	nt	nt	nt
COc1ccc(-n2c(C)c(C(C)=O)c3cc(OC(C)=O)ccc32)cc1	-25%	5%	0.82µM*	1%	-12%	-20	-18%	0.63µM*	?	15%	9%	-8%	-2%
CN(C)CCCOC(=O)c1ccc(Cl)cc1	-5%	5%	15%	-16%	-6%	-5	nt	nt	nt	nt	nt	nt	nt
S=C(/N=c1/sccn1Cc1ccccc1)NC1CC1	?	4%	-20%	-9%	?	5	nt	nt	nt	nt	nt	nt	nt
Cc1oc(-c2ccc(Cl)cc2)nc1CN1CCCC(C(=O)NCc2ccccn2)C1 (stereo not drawn)	?	1%	?	-27%	-5%	-23	nt	nt	nt	nt	nt	nt	nt
C=C1CC2C(CCC3(C)C2CCC3(O)C(C)=O)C2(C)CCC(=O)C=C12 (stereo not drawn)	-35%	5%	?	-75%	-23%	9	nt	nt	nt	nt	nt	nt	nt
COc1ccc(NC(=O)/C(C#N)=C/c2cc(C)n(-c3ccc(N4CCOCC4)c([N+](=O)[O-])c3)c2C)cc1	41%	-2%	2.9µM*	-48%	8%	37	nt	4.4µM*	4µM*	-1%	?	?	nt
O=C(Nc1ccccc1Cl)C1(c2ccccc2)CC1(Cl)Cl (stereo not drawn)	14%	-1%	2%	-32%	-16%	15	nt	nt	nt	nt	nt	nt	nt
Cc1ccc(C(C(=O)NCc2ccccc2)N(Cc2cccs2)C(=O)c2ccc3c(c2)OCCO3)cc1 (stereo not drawn)	19%	12%	2.9µM*	-63%	-3%	4	-4%	7.9µM*	7.9µM*	-10%	?	?	-3%
Cc1cccc(NC(=O)CSc2n[nH]c(-c3ccncc3)n2)c1	-23%	-2%	1%	2%	-10%	-17	nt	nt	nt	nt	nt	nt	nt
CC(C)CNc1nnnc2c1sc1nc(N3CCOCC3)c3c(c12)CC(C)(C)SC3	35%	7%	4.1µM*	-65%	4%	37	1%	4.5µM*	1%	?	9%	-2%	4%
CCOC(=O)c1cc(-c2cc(OC)c(OC)c(OC)c2)nc2c1c(=O)[nH]c(=O)n2Cc1ccccc1	-20%	-1%	13%	-68%	-6%	-26	42%	nt	nt	nt	nt	?	-5%
CCN(CC(=O)NCc1ccc(Cl)cc1)C(=O)c1cc(OC)cc(OC)c1	14%	-3%	5%	-7%	-2%	-10	nt	nt	nt	nt	nt	nt	nt
Cn1cc(C(=O)N/N=C/c2c(O)ccc3ccccc23)ccc1=O	-13%	-2%	2.3µM*	-94%	-5%	-1	nt	?	3.1µM*	-15%	14µM*	?	nt
